Experimental findings from PubChem BioAssay (NCI) are described below.

Assay [1] is described as follows: NCI Yeast Anticancer Drug Screen. Data for the rad50 strain (AID 155).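 Further: 0% = growth of vehicle-only cultures of the same strain.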 Particulars: S. cerevisiae rad50 strain growth inhibition; at 50.0 µM; hits give high values. A digest of the protocol: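 A DNA repair-deficient yeast mutant serves as the test organism; compound-induced growth inhibition is calculated against vehicle-treated cells.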
A short description of assay [2]: NCI Yeast Anticancer Drug Screen. Data for the mec2-1 strain (AID 157). Particulars: S. cerevisiae mec2-1 strain, at 50.0 µM, hits give high values. A digest of the protocol:
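Cells of the genetically defined mec2-1 yeast strain are incubated with test compound. Inhibition of growth is calculated against vehicle-treated controls.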

Assay [3] in a line: NCI Yeast Anticancer Drug Screen. Data for the sgs1 mgt1 strain (AID 161).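 Further: 0% = growth of cultures given vehicle only.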 Particulars: S. cerevisiae sgs1 mgt1 strain, at 50.0 µM, hits give high values. A digest of the protocol: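 Genetically altered yeast, compound exposure, growth inhibition relative to vehicle.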
Assay [4] can be described thus: NCI Yeast Anticancer Drug Screen. Data for the cln2 rad14 strain (AID 165).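 Further: 0% = growth equal to vehicle treated cultures.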 Conditions: S. cerevisiae cln2 rad14 strain, at 50.0 µM, hits give high values. In outline: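 The screen exposed genetically defined yeast (cln2 rad14) to test compounds and scored growth inhibition relative to vehicle-treated controls.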
Assay [5] in a line: NCI Yeast Anticancer Drug Screen. Data for the bub3 strain (AID 167). Conditions: S. cerevisiae bub3 mutant strain, at 50.0 µM, hits give high values. In outline: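 Inhibition values come from growth of compound-treated mutant yeast normalised to vehicle-treated controls.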
A short description of assay [6]: NCI Yeast Anticancer Drug Screen. Data for the mlh1 rad18 strain (AID 175). Particulars: S. cerevisiae mlh1 rad18 strain growth inhibition; at 50.0 µM; hits give high values. In outline:
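Compound-treated yeast growth, normalised to vehicle controls. Strain bears defined DNA repair mutations.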

Structures are written as SMILES. This is part of a sample that, as a whole, favours compounds with a hit. Of some 79,000 tested, about 15% had one in any assay. Unmarked numbers belong to inactive results. Calls of active or inactive are those of the source. No stated cut-off is given here; in the data, active means growth inhibition above about 70%; inactive means the rest. Where a SMILES comes first, the peptide text is derived from it. The star is where a group is joined. Cbz = O=C(OCc1ccccc1)*

On to `CCCCCOC(=O)Nc1ccc(OCC)cc1`, for which the growth inhibition in assay [1] was -9.15%; in assay [2], -4.95%; in assay [3], -3.15%; in assay [4] it was -21.9%; in assay [5], -1.3%; in assay [6], -4.25%.
`COc1ccc(C2COc3c(ccc(OC)c3OC)C2=O)cc1OC` (stereo not given): the growth inhibition was -20.7% in assay [1]; -1% in assay [2]; -1.2% in assay [3]; -6.5% in assay [4]; -0.5% in assay [5]; -18.5% in assay [6].
In the case of `CC(C)=C1CCC(CN2CCOCC2)C1=O` (stereo not given), the growth inhibition in assay [1] was 25.2%; in assay [2] it was 16.4%; in assay [3], 23.1%; in assay [4], 19.6%; in assay [5], -2.6%; in assay [6], 87% (active).
As to `COC(=O)c1ccccc1CC1Cc2c(C)ccc(C)c2C1=O` (stereo not given), the growth inhibition in assay [1] was -3.9%; in assay [2] it was 3.1%; in assay [3] it was 0.15%; in assay [4] it was 3.45%; in assay [5], 0.55%; in assay [6] it was 17.8%.
As to `CC(C)NC(=O)OCCN=c1c2ccccc2ccc2ccccc12`, the growth inhibition was 53.3% in assay [1]; 49.8% in assay [2]; 65.9% in assay [3]; 22.7% in assay [4]; 60.1% in assay [5]; 38.9% in assay [6].
With `O=C(Cc1csc(N=Nc2c(O)[nH]c3ccccc23)n1)Nc1ccccc1`, the growth inhibition in assay [1] was -16.2%; in assay [2], -24.4%; in assay [3], -6.35%; in assay [4], -8.75%; in assay [5], -7.05%; in assay [6] it was 10.9%.
Turning to `Cc1cc(O)c(/C=N/C(=S)Nc2ccccc2)c(=O)o1`, the growth inhibition in assay [1] was -20.4%; in assay [2], -48.8%; in assay [3], -24.1%; in assay [4] it was -8.65%; in assay [5] it was -48.2%; in assay [6], -39%.
On to `CC(C)(CCC(=O)O)C(=O)O`, for which the growth inhibition in assay [1] is -4.15%; in assay [2], -34.1%; in assay [3] it was -30.5%; in assay [4] it was 4.95%; in assay [5], -32.9%; in assay [6], -2.9%.
Regarding `Cc1cc(S(=O)(=O)Nc2nnc3c4ccccc4cnn23)c(S)cc1Cl`, the growth inhibition in assay [1] was -38%; in assay [2], -24.4%; in assay [3], -21%; in assay [4], 2.7%; in assay [5], -15.8%; in assay [6], -31.6%.
Consider `c1ccc(-c2nc3ccccc3nc2-c2ccc(-c3ccc(-c4nc5ccccc5nc4-c4ccccc4)cc3)cc2)cc1`, for which the growth inhibition in assay [1] was 16.1%; in assay [2] it was 5.8%; in assay [3] it was -13.8%; in assay [4], 21.3%; in assay [5] it was -0.4%; in assay [6], 4.1%.
As to `COc1cc2c(OC)cc1CSCc1sc(C)c(c1Br)CSC2`, the growth inhibition is 19.1% in assay [1]; 21.5% in assay [2]; 4.7% in assay [3]; -26.6% in assay [4]; 12.7% in assay [5]; 14.8% in assay [6].
Turning to `COC(=O)C(Cc1nc2ccc(Cl)cc2[nH]c1=O)C(=O)C(=O)Nc1cc(C)ccc1C` (stereo not given), the growth inhibition was -19.2% in assay [1]; 4.85% in assay [2]; -33% in assay [3]; -35.6% in assay [4]; -26.4% in assay [5]; 14.5% in assay [6].
In the case of `Brc1cccc(Br)n1`, the growth inhibition in assay [1] is -6.45%; in assay [2], -6.15%; in assay [3], -7.55%; in assay [4] it was 7.4%; in assay [5] it was 2.1%; in assay [6] it was 4.05%.
As for `C=CCc1cc(C(Cc2ccccc2)NC(C)C)cc(OCc2ccccc2)c1OCc1ccccc1` (stereo not given), the growth inhibition in assay [1] was 10.1%; in assay [2], 11.5%; in assay [3], 16.9%; in assay [4], -3.95%; in assay [5], 47.6%; in assay [6], 50.9%.
As to `NC(=O)CC1(C(=O)O)c2ccccc2-c2ccccc21`, the growth inhibition was 17.1% in assay [1]; -14.2% in assay [2]; 2.65% in assay [3]; -7.55% in assay [4]; 14.6% in assay [5]; -3.95% in assay [6].
Regarding `Cc1cc(N)ccc1C(=O)O`, the growth inhibition is 1.7% in assay [1]; -7.65% in assay [2]; -0.65% in assay [3]; 4.15% in assay [4]; 5.2% in assay [5]; 2.45% in assay [6].
In the case of `O=C(O)c1cscn1.O=C(O)c1cscn1.[I][Pt][I]`, the growth inhibition is 5.75% in assay [1]; 3.55% in assay [2]; 13.9% in assay [3]; -17.1% in assay [4]; 0.9% in assay [5]; 48% in assay [6].
On to `CCCCCCCCCCCCCCCCOCC(O)CO` (stereo not given), for which the growth inhibition in assay [1] was -8.55%; in assay [2], -29.2%; in assay [3], 1.25%; in assay [4], -5.65%; in assay [5], -17.1%; in assay [6] it was -56.9%.
Turning to `O=C(CSc1nc2[nH]ncc2c(=O)[nH]1)c1ccc(Cl)cc1`, the growth inhibition is -37.2% in assay [1]; -36.6% in assay [2]; -27.2% in assay [3]; 3.5% in assay [4]; 11.4% in assay [5]; -34.2% in assay [6].
`CC(NC(=O)OCc1ccccc1)C(=O)NC(CO)C(N)=O` (stereo not drawn) (Cbz-Ala-Ser-NH2; configuration not given here): the growth inhibition in assay [1] is 6.15%; in assay [2], -6.5%; in assay [3], -0.25%; in assay [4], 19.2%; in assay [5] it was 5.95%; in assay [6], 8.1%.
